Hits are enriched below; roughly 1.3% of the tested compounds scored in any of these assays.
Efflux pump mplx: antifungal efflux pump inhibition, Nile Red retention. S. cerevisiae Candida pump triplex. inhibition, % at 10 µM. hit rate 0.44% among 330,000;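 active = plate passing quality check with inhibition over a set limit, or well fluorescence over plate mean plus 4 SD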;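 also: Nile Red retained in pooled yeast measured as flow cytometry median fluorescence; 0% = buffer negative control and 100% = Enniatin B positive control; higher means more Nile Red kept so more efflux inhibition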
MEP2-GFP yeast: modulators of TOR pathway MEP2-GFP in S. cerevisiae. S. cerevisiae MEP2-GFP strain, flow cytometry GFP, 3 h; 100% = DMSO control level. GFP response vs DMSO, % at 10 µM. hit rate 0.51% among 330,000. AID 2016;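 active = GFP response versus DMSO above a set limit, roughly screen mean plus 3 SD, cut at about 180% in these data; inconclusive = fewer than 70 cells counted for a yeast strain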;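 also: median GFP fluorescence of the barcode-gated MEP2-GFP cells per well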
LAP4-GFP MLPCN: yeast TOR pathway LAP4-GFP modulation. S. cerevisiae LAP4-GFP multiplex, flow cytometry GFP, 3 h; median GFP as percent of DMSO wells. GFP response vs DMSO, % at 10 µM. hit rate 0.34% among 320,000;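 active = GFP response vs DMSO above a set limit, about the screen mean plus 3 SD, cut at about 150% in these data; inconclusive = under 70 cell events counted for the yeast strain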
RPL19A TOR yeast: yeast TOR pathway RPL19A-GFP modulation | S. cerevisiae RPL19A-GFP strain, flow cytometry, 3 h; hits give low values | hit rate 0.3% among 330,000 | AID 2025 | percent response vs DMSO, % at 10 µM;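 active = percent response vs DMSO below 50%; inconclusive = fewer than 70 events counted for the yeast strain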;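 also: median channel GFP fluorescence of the barcoded RPL19A-GFP strain; ratio of sample median GFP to plate DMSO average so 100% = DMSO; lower means less RPL19A-GFP as with rapamycin TOR inhibition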
AGP1-GFP MLPCN: alters AGP1-GFP fluorescence in TOR pathway yeast screen. hit rate 0.02% among 320,000. GFP response vs DMSO, % at 10 µM. AID 2066. S. cerevisiae AGP1-GFP multiplex flow cytometry, 3 h; GFP as percent of DMSO wells;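 active = GFP response relative to DMSO above a set limit, near screen average plus 3 SD, cut at about 150% in these data; inconclusive = fewer than 70 cells counted for the yeast strain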;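 also: median GFP channel fluorescence of the gated AGP1 strain per well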
CIT2 TOR yeast: modulators of TOR pathway CIT2-GFP in S. cerevisiae | S. cerevisiae CIT2-GFP strain, flow cytometry, 3 h; 100 means same as DMSO wells | GFP response vs DMSO, % at 10 µM | hit rate 0.065% among 320,000 | AID 2029;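 active = GFP response relative to DMSO above a set limit, near the screen mean plus 3 SD, cut at about 150% in these data; inconclusive = Fewer than 70 cells measured for a yeast strain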;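 also: ratio of well median GFP fluorescence to mean of DMSO wells on the plate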
The depositor's hits bear a star; u = inconclusive; x = not tested or not shown; [ ] = another dose, or the depositor's remark.

SMILES	Efflux pump mplx	MEP2-GFP yeast	LAP4-GFP MLPCN	RPL19A TOR yeast	AGP1-GFP MLPCN	CIT2 TOR yeast
N#CC1=C(N)OC2=C(CC/C2=C\c2ccccc2)C1c1ccccc1 (stereo not given)	-0.3	188.2*[may fluoresce violet]	107.1	94.5	18.6	u
COc1ccc(C2(CNS(=O)(=O)c3ccc(C)cc3)CCOCC2)cc1	0.1	190.8*[may fluoresce violet]	96.5	50.5	21.6	u
C[C@@H]1CN([C@H](C)CO)C(=O)c2cc(NC(=O)Nc3cccc4ccccc34)ccc2O[C@H]1CN(C)Cc1ccc(C(F)(F)F)cc1	0.5	97.3	95.3	97.9	97.1	89.1
Cc1cc(C)c(C(=O)COC(=O)c2ccc([N+](=O)[O-])o2)cc1C	-0.2	94.6	224.7*	98.8	97.1	65.0
CCN(Cc1ccccc1)C(=O)c1cc(S(=O)(=O)N2CCOCC2)cn1C	0.3	98.6	109.3	103.1	91.3	92.6
O=C(Nc1ccc(F)cc1)C1CCCN(c2cnccn2)C1 (stereo not given)	-0.1	103.7	151.8*	92.7	113.2	109.3
CCOC(=O)Cc1c(C)c2c(C)[nH]nc2oc1=O	-0.1	327.6*[may fluoresce violet]	89.7	22.9*[may fluoresce violet]	u	u
C#CCOCCOCCOCCNc1nc(N2CCN(C(=O)CCCCCCCCCCNC(=O)[C@H](CCCN=C(N)N)n3cc(C[C@@H](C)CC)nn3)CC2)nc(N2CCN(C(=O)CCCCCCCCCCNC(=O)[C@@H]([C@H](C)CC)n3cc(CCCCCN)nn3)CC2)n1	4.8*	91.7	192.6*	69.9	83.2	75.7
Cc1cccc(C)c1OCC(=O)NCc1ccccc1	0.4	276.8*[may fluoresce violet]	79.9	42.5*[may fluoresce violet]	u	u
Cc1nn(Cc2c(Cl)cccc2Cl)c(C)c1C(=O)NCc1ccc(C)n1C	0.0	215.9*[may fluoresce violet]	99.5	54.4	x	u
CC(C)C(=O)Nc1nc(-c2ccc3c(c2)CCN3C(=O)C2CC2)cs1	0.0	u	u	21.9*[may fluoresce violet]	u	u
COc1ccc(S(=O)(=O)N2CCN(C(=O)c3c(C)nn(-c4ccccc4)c3Cl)CC2)cc1	-0.1	520.8*[may fluoresce violet]	97.2	18.8*[may fluoresce violet]	u	u
Cc1ccccc1/C=C\c1nc2ccccc2c(=O)[nH]1	0.1	101.5	99.6	98.0	89.5	92.8
COC(=O)CSC1=NS(=O)(=O)c2ccccc21	-0.3	90.4	145.9	82.2	91.2	92.0
Fc1ccc2nc3c(nc2c1)CCCC3	0.1	103.1	94.8	103.0	98.1	98.1
COc1ccccc1CNC(=O)C1CCN(S(=O)(=O)c2ccc3nc4c(c(C(=O)O)c3c2)CCCC4)CC1	-0.1	257.9*[may fluoresce violet]	49.9	34.7*[may fluoresce violet]	u	u
Nc1ccc(-c2c3ccc(=O)cc-3oc3cc(O)ccc23)cc1C(=O)O	0.2	123.6	157.4*	100.8	112.5	141.6
CCOc1ccc2c(c1)c(C(C)=O)c(C)n2-c1ccccc1	0.0	628.1*[may fluoresce violet]	98.7	35.0*[may fluoresce violet]	x	u
COCCNCC(O)CON=C1c2ccccc2-c2ccccc21 (stereo not given)	0.1	170.3	95.3	48.2*[may fluoresce violet]	21.9	u
CCc1cc(=O)oc2c(C)c(OCC(=O)N3CCCc4ccccc43)ccc12	0.1	248.1*[may fluoresce violet]	94.5	38.5*[may fluoresce violet]	u	u
OC(COCc1ccc(Cl)cc1)CN1CCN(CC(O)COCc2ccc(Cl)cc2)CC1 (stereo not given)	-0.1	102.4	101.1	103.3	103.6	x
Cc1ccnc(SCC(=O)N2CCC(C(N)=O)CC2)n1	-0.1	357.7*[may fluoresce violet]	97.8	14.5*[may fluoresce violet]	u	u
NC(=O)CSCc1c(Cl)cccc1Cl	0.0	217.4*	83.2	65.8	60.6	90.5
CCN(CC)c1ccc(/C=N/NC(=O)c2cc(C)nc3ccccc23)cc1	0.1	677.8*[may fluoresce violet]	x	50.4	x	x
COCCN(C(=O)CSc1nnc(C)n1Cc1ccccc1)c1c(N)n(CC(C)C)c(=O)[nH]c1=O	0.0	102.7	104.1	102.1	115.4	122.8
CCCCOc1ccccc1Cn1c(=O)oc2ccccc21	0.0	177.7*[may fluoresce violet]	105.8	72.8	x	u
O=Nc1c(O)c2ccccc2c2ccccc12	-0.3	116.0	210.5*	106.9	107.9	81.1
COC(=O)c1c(NC(=O)C(=O)N2CCCC2)sc2c1CC(C)(C)OC2	0.2	93.8	83.4	94.6	88.5	94.4
CN(C)c1ccnc(-n2cccc2/C=N/O)c1C#N	0.3	94.2	85.8	88.4	83.8	x

Source: PubChem BioAssay (NMMLSC)
